In PubChem BioAssay AID504321 (NMMLSC, 2011):
Activity calls are given as the source filed them.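 How the source made its calls: active means GFP response vs DMSO above 150% with enough events counted; inconclusive means fewer than 70 events counted for a yeast strain; inactive means the rest.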

Experiment: MEP2-GFP expression modulation in yeast, confirmation, flow cytometry, third cherry pick, S. cerevisiae (AID 504321);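 further: median per-cell GFP fluorescence by flow cytometry across all yeast cells; ratio of sample to DMSO median GFP so 100% equals the DMSO level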
Details: S. cerevisiae MEP2-GFP strain, 3 h, at 10 µM, active compounds read high

**Q.** Which GFP response vs DMSO does the source give for `Cc1ccc(C(=O)Nc2nc(-c3ccccn3)cs2)o1` here?
**A.** Its GFP response vs DMSO is 103% (inactive).

**Q.** Which GFP response vs DMSO does the source give for `COc1cccc(N/C=C/C(=O)c2ccc(C)cc2)c1` here?
**A.** Its GFP response vs DMSO is 112% (inactive).

**Q.** With `CCc1c(C)nc2c(OC)cccc2c1Cl` as the compound, how does the GFP response vs DMSO read?
**A.** Its GFP response vs DMSO is 110% (inactive).

**Q.** With `O=C(O)CCCCCNc1ncnc2ccc(Br)cc12` as the compound, how does the GFP response vs DMSO read?
**A.** The GFP response vs DMSO was 101% (inactive).

**Q.** With `NC(=O)COc1cccc2cccnc12` as the compound, how does the GFP response vs DMSO read?
**A.** Its GFP response vs DMSO is 108% (inactive).

**Q.** For `CS(=O)(=O)Oc1ccc(Br)c2cccnc12`, which GFP response vs DMSO is on record?
**A.** The GFP response vs DMSO was 110% (inactive).

**Q.** For `CCC(C)Nc1nc(N)c([N+](=O)[O-])c(Nc2cc(OC)ccc2OC)n1` (centres undefined), which GFP response vs DMSO is on record?
**A.** The GFP response vs DMSO was 114% (inactive).

**Q.** For `CCCC(=O)Nn1cnc2c(c1=O)C1(CCCCC1)Cc1ccccc1-2`, which GFP response vs DMSO is on record?
**A.** The GFP response vs DMSO was 105% (inactive).

**Q.** With `OCCNc1ncnc2ccc(Br)cc12` as the compound, how does the GFP response vs DMSO read?
**A.** Its GFP response vs DMSO is 101% (inactive).

**Q.** For `CC1=CN2C(=N)/C(=C/c3ccc(C)o3)C(=O)N=C2S1`, which GFP response vs DMSO is on record?
**A.** The GFP response vs DMSO was 105% (inactive).

**Q.** With `CCc1sc(C(=O)Nc2nc(-c3ccccn3)cs2)cc1C` as the compound, how does the GFP response vs DMSO read?
**A.** Its GFP response vs DMSO is 114% (inactive).

**Q.** With `COc1ccc(OC)c2c(C)cc(C)nc12` as the compound, how does the GFP response vs DMSO read?
**A.** The GFP response vs DMSO was 108% (inactive).

**Q.** With `Cc1ccc(-c2cc(C(F)F)nc(S(C)(=O)=O)n2)cc1` as the compound, how does the GFP response vs DMSO read?
**A.** The GFP response vs DMSO was 121% (inactive).

**Q.** Which GFP response vs DMSO does the source give for `CCC(C)Nc1nc(N)c([N+](=O)[O-])c(Nc2ccccc2OC)n1` (centres undefined) here?
**A.** Its GFP response vs DMSO is 114% (inactive).

**Q.** For `CNc1nc(N)c([N+](=O)[O-])c(Nc2cccc(Cl)c2)n1`, which GFP response vs DMSO is on record?
**A.** Its GFP response vs DMSO is 170% (active).

**Q.** Which GFP response vs DMSO does the source give for `COc1cccc(N/C(C)=C/C(=O)c2ccc(Br)cc2)c1` here?
**A.** Its GFP response vs DMSO is 101% (inactive).

**Q.** For `Cc1ccc(Nc2cc(=O)[nH]c(=O)[nH]2)cc1C`, which GFP response vs DMSO is on record?
**A.** The GFP response vs DMSO was 114% (inactive).

**Q.** With `CS(=O)(=O)c1nc(-c2ccc(F)cc2)cc(C(F)(F)F)n1` as the compound, how does the GFP response vs DMSO read?
**A.** The GFP response vs DMSO was 133% (inactive).

**Q.** For `CCCCC(=O)NCCc1cc2c(OC)ccc(OC)c2[nH]c1=O`, which GFP response vs DMSO is on record?
**A.** Its GFP response vs DMSO is 108% (inactive).

**Q.** Which GFP response vs DMSO does the source give for `CCOC(=O)CS(=O)(=O)c1nc(-c2ccccc2)cc(C(F)(F)F)n1` here?
**A.** Its GFP response vs DMSO is 151% (active).

**Q.** Which GFP response vs DMSO does the source give for `Cc1cccc(Nc2cc(=O)[nH]c(=O)[nH]2)c1C` here?
**A.** Its GFP response vs DMSO is 114% (inactive).

**Q.** With `CNc1nc(N)c([N+](=O)[O-])c(Nc2ccccc2OC)n1` as the compound, how does the GFP response vs DMSO read?
**A.** The GFP response vs DMSO was 105% (inactive).

**Q.** With `COc1ccc(OC)c2c(=O)cc(C(=O)O)[nH]c12` as the compound, how does the GFP response vs DMSO read?
**A.** The GFP response vs DMSO was 105% (inactive).

**Q.** Which GFP response vs DMSO does the source give for `Cc1nc2c(O)cccc2cc1CO` here?
**A.** Its GFP response vs DMSO is 103% (inactive).

**Q.** With `O=C(O)c1ccc2cccc(O)c2n1` as the compound, how does the GFP response vs DMSO read?
**A.** The GFP response vs DMSO was 110% (inactive).

**Q.** For `COc1ccccc1-c1cc(C(F)(F)F)nc(S(=O)(=O)CCCC(=O)O)n1`, which GFP response vs DMSO is on record?
**A.** The GFP response vs DMSO was 110% (inactive).

**Q.** For `CC(=O)C(CC(=O)N1CCCC1)C(=O)Nc1ccc(Cl)cc1` (centres undefined), which GFP response vs DMSO is on record?
**A.** The GFP response vs DMSO was 105% (inactive).

**Q.** For `Nc1c(O)ccc2c1C(=O)c1ccccc1C2=O`, which GFP response vs DMSO is on record?
**A.** Its GFP response vs DMSO is 105% (inactive).

**Q.** With `Cc1ccc2c(Cl)cc(Cl)c(OCC(=O)O)c2n1` as the compound, how does the GFP response vs DMSO read?
**A.** Its GFP response vs DMSO is 108% (inactive).

**Q.** With `COc1ccc(N/C=C/C(=O)c2ccc(Cl)cc2)cc1` as the compound, how does the GFP response vs DMSO read?
**A.** Its GFP response vs DMSO is 116% (inactive).

**Q.** With `Cn1c(=O)c2c(n3cnnc13)-c1ccccc1CC21CCCC1` as the compound, how does the GFP response vs DMSO read?
**A.** Its GFP response vs DMSO is 112% (inactive).

**Q.** With `Cc1nc(Nc2ccc(Cl)cc2)c(C#N)c(=O)[nH]1` as the compound, how does the GFP response vs DMSO read?
**A.** Its GFP response vs DMSO is 108% (inactive).

**Q.** Which GFP response vs DMSO does the source give for `O=C(O)c1ccc(C=NNC(=O)c2cccc3ccccc23)cc1` here?
**A.** Its GFP response vs DMSO is 103% (inactive).

**Q.** With `C/C(=C\C(=O)c1ccc(Cl)cc1)Nc1ccc(Br)cc1` as the compound, how does the GFP response vs DMSO read?
**A.** The GFP response vs DMSO was 105% (inactive).

**Q.** With `O=C(Nc1ccccc1)O/N=C1/CCCc2occc21` as the compound, how does the GFP response vs DMSO read?
**A.** Its GFP response vs DMSO is 112% (inactive).

**Q.** With `CSc1nc(S(C)(=O)=O)nc2[nH]c(=O)[nH]c12` as the compound, how does the GFP response vs DMSO read?
**A.** The GFP response vs DMSO was 110% (inactive).

**Q.** For `Cc1ccc2nc(-c3ccc(NC(=O)c4cccnc4)cc3)oc2c1`, which GFP response vs DMSO is on record?
**A.** Its GFP response vs DMSO is 114% (inactive).

**Q.** Which GFP response vs DMSO does the source give for `O=C1c2ccccc2C(=O)c2c1cccc2N(CCO)CCO` here?
**A.** The GFP response vs DMSO was 108% (inactive).

**Q.** For `COc1cccc(NC(=O)CC(C)=O)c1`, which GFP response vs DMSO is on record?
**A.** Its GFP response vs DMSO is 108% (inactive).
